High-throughput results deposited in PubChem BioAssay by National Center for Advancing Translational Sciences (NCATS).
p53ts 39C kill: cytotoxicity in p53ts cells at nonpermissive temperature; H1299-p53A138V viability at 39C, ATP luminescence, 24 h; Potency, µM (doses to about 46.1 µM), usual class: cytotoxic; 130,000 compounds, 1.5% hits; AID 902; also: nearly all actives have a fitted effect of over 55% in size
p53ts 32C kill: kills p53ts cells at the permissive temperature; H1299-p53A138V at 32C, ATP luminescence viability, 24 h; Potency, µM (doses to about 46.1 µM), actives largely listed as cytotoxic; 130,000 compounds, 0.93% hits; AID 924; also: nearly all actives have a fitted effect of over 55% in size
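H1299-p53 A138V cells (temperature-sensitive p53) exposed 24 h to up to 46 uM compound at 32C, where p53 is wild-type in conformation. Viability read as ATP luminescence and normalised to DMSO and 100 uM tamoxifen. AC50 fitted with the Hill equation.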
Peg3 imprint: induces erasure of genomic imprints in mouse ES cells; mouse ES Peg3-LacZ reporter, beta-gal luminescence, 40 h; Potency, µM (titrated, usually from 60.7 µM), usual class: activators; 110,000 compounds, 0.02% hits
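Each well holds 300 Peg3LacZ-Neo (maternal) female ES cells incubated 40 h at 37C, 5% CO2. LacZ is measured by BetaGlo luminescence, with AC50 and maximum efficacy derived from dose-response curves.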
Each line names hits and unclear results; the compound was inactive in the other large screens. Most compounds without a hit are left out; they make up all but 1.8% or so of the library. Calls follow the shape of the dose curve; as a rule, active = well fitted curve in the direction sought with a large enough effect; inconclusive = small, poorly fitted or top-dose-only effect, or another doubt; inactive = no such curve, though single readings can be large; an effect the other way counts as inactive or inconclusive.

COc1ccc(NC(=O)CCS(=O)(=O)c2nc(-c3ccc4c(c3)OCO4)cc(C(F)(F)F)n2)c(OC)c1	p53ts 39C kill inconclusive, p53ts 32C kill inconclusive
O=C(Nc1cccc(-c2nc3ncccc3o2)c1)c1ccc(-c2cccc(Cl)c2Cl)o1	p53ts 39C kill 13µM, p53ts 32C kill 10µM
Cn1c(Oc2ccccc2)nc2c1c(=O)n(Cc1ccc(Cl)cc1Cl)c(=O)n2C	none
O=C(c1cc(-c2ccc(Cl)c(Cl)c2)on1)N1CCCC1	none
CCCN(C(=O)c1cc2c(s1)-c1c(C)cccc1OC2)c1ccc(OCC)cc1	none
O=C(NCc1ccccc1Cl)c1cccc(C(F)(F)F)c1	p53ts 39C kill 16µM (no result: Peg3 imprint)
C[C@]12CC[C@H]3c4ccc(O)cc4CC[C@@H]3[C@H]1CC[C@@H]2OP(=O)(O)O	none
CCOC(=O)N1CCN(C(=O)c2cc(-c3ccc(OCC)cc3)nc3ccccc23)CC1	p53ts 39C kill 10µM, p53ts 32C kill 5µM
COc1ccc2[nH]cc(CCNC(=O)Nc3ccccc3)c2c1	none
CCn1cnc2cc(NC(=O)c3ccco3)ccc21	p53ts 39C kill 8.91µM, p53ts 32C kill 12.6µM (no result: Peg3 imprint)
Cc1ccc(C(=O)/C=C2\NCCNC2=O)cc1	p53ts 39C kill inconclusive, p53ts 32C kill 13µM (no result: Peg3 imprint)
COc1ccccc1-c1nnc(NC(=O)c2ccc(S(=O)(=O)N(C)Cc3ccccc3)cc2)o1	p53ts 39C kill 12.6µM
Clc1ccccc1-c1nc(-c2cccnc2)no1	p53ts 39C kill 12.6µM, p53ts 32C kill 10µM
Cc1ccc(CSc2ccc(-c3cccs3)nn2)cc1	none
CCOCCCNC(=O)c1cc2c(-c3ccc(Cl)cc3)nn(C)c2s1	none
COc1ccc2c(c1)c1c(c(=O)n(Cc3ccccc3)c(=O)n1CC(=O)NCc1ccccc1Cl)n2C	p53ts 39C kill inconclusive
Oc1c(CN2CCCCC2)cc(Br)c2cccnc12	p53ts 39C kill 10µM
COc1ccc(NC(=O)c2sc3nc4c(cc3c2N)CCCCCC4)cc1OC	none
COc1cc2nc(SCC(=O)Nc3ccccc3C)n3nc(CCn4c(C)nc5ccccc54)nc3c2cc1OC	none
O=C(O)c1ccccc1C(=O)Nc1cc2c(cc1Br)-c1ccccc1C2=O	none
COc1ccc(C)cc1Nc1nc(N)c2cc(OC)c(OC)cc2n1	p53ts 39C kill 20µM, p53ts 32C kill 20µM
CCC(=O)[C@@]1(O)C(=O)N2C(=C3C(=O)OCCC31)N(Cc1ccccc1)C(C)=C(C(=O)OC)C2c1ccccc1 (stereo partly drawn)	none (no result: Peg3 imprint)
CCOc1ccccc1NC(=O)c1ccc(NC(=O)c2ccco2)cc1	none (no result: Peg3 imprint)
CCOc1ccccc1N1CC(c2nc3ccccc3n2CCCCOc2cc(C)ccc2C)CC1=O (stereo not drawn)	p53ts 39C kill inconclusive, p53ts 32C kill inconclusive
Cc1nc(NC(=O)c2cc3c(s2)CCCCC3)sc1C(=O)N(C)C	none
O=C(Nc1ccccc1)N1CCCC2(CCN(C(=O)c3cnccn3)CC2)C1	none (no result: Peg3 imprint)
CCOc1ccccc1N1CC(c2nc3ccccc3n2CCOc2ccc(C(C)(C)C)cc2)CC1=O (stereo not drawn)	p53ts 39C kill 13µM, p53ts 32C kill inconclusive
O=C(Nc1ccc(N2CCCCC2)cc1)c1ccccc1	p53ts 39C kill 13µM, p53ts 32C kill 5µM (no result: Peg3 imprint)
Cc1ccc2nc(-c3sc4nc(C)ccc4c3N)[nH]c2c1	p53ts 39C kill 10µM, p53ts 32C kill 13µM (no result: Peg3 imprint)
O=C(CCC1N=C2c3ccccc3N=C(SCC(=O)Nc3ccccc3F)N2C1=O)NCc1ccco1 (stereo not drawn)	none
O=C(Nc1cccc(-c2cn3ccsc3n2)c1)c1ccccc1	p53ts 39C kill 16µM, p53ts 32C kill inconclusive
COc1ccc(N2CC(NC(=O)C3CCCCC3)CC2=O)cc1OC (stereo not drawn)	none
CCc1ccccc1NC(=O)CCc1c(C)nc2cc(-c3ccccc3)nn2c1C	none
CCN(CCO)CCCC(C)Nc1ccnc2cc(Cl)ccc12 (stereo not drawn)	none
CCCNC(=O)C1CCN(Cc2cc3ccccc3n2Cc2ccccc2)CC1	none
COc1ccccc1C(=O)Nc1cccc(-c2cn3ccsc3n2)c1	none
CC(=O)N1CCc2cc(CNC(=O)Nc3cc(Cl)ccc3C)ccc21	none
CCc1ccccc1N1CC(c2nc3ccccc3n2CCOc2ccc(Cl)c(C)c2)CC1=O (stereo not drawn)	p53ts 39C kill 32µM, p53ts 32C kill inconclusive
O=C(c1ccc2c(c1)OCO2)N1CCN(c2ccccc2)CC1	none
COc1ccc(C(=O)Nc2nc(C)c(C(=O)N(C)C)s2)cc1OC	p53ts 32C kill 13µM
CC12CC3OS(=O)OC3CC3C4C(C(OCc5ccccc5)C31)C42 (stereo not drawn)	none (no result: Peg3 imprint)
Nc1cccc(-c2cn3ccsc3n2)c1	p53ts 39C kill 25µM, p53ts 32C kill inconclusive
O=C(/C=C/c1ccc2c(c1)OCO2)c1cccs1	p53ts 39C kill 20µM, p53ts 32C kill 16µM
COc1ccc(-n2ncc3c(NCCCOC(C)C)ncnc32)cc1	p53ts 39C kill inconclusive
CCOC(=O)CC(=O)CSc1nc2ccccc2c(=O)n1CCc1ccc(S(N)(=O)=O)cc1	none
CN(C)CCSCCO	none
Cc1ccc(-n2c(=O)c3c4c(sc3n(CC(=O)c3ccc(Cl)cc3)c2=O)CCC4)cc1C	none
O=C(O)/C(Cc1ccc([N+](=O)[O-])cc1)=N/O	none
COc1cccc([C@H]2Oc3ccc(OC)cc3/C(=N\O[C@@H]3O[C@H](COC(C)=O)[C@H](OC(C)=O)[C@H](OC(C)=O)[C@H]3OC(C)=O)[C@@H]2O)c1	none (no result: Peg3 imprint)
Cc1ccc2nc(-c3ccc4c(c3)OCCO4)cc(C(=O)O)c2c1	p53ts 39C kill 10µM, p53ts 32C kill 16µM
CC(=O)OC1CCC2C3CCc4cc(O)ccc4C3CCC12C (stereo not drawn)	none
CCN(C(=O)c1ccc(C(=O)N(CC)c2ccccc2C)cc1)c1ccccc1C	none
Cc1cccc(OCCCCn2c(C3CC(=O)N(c4ccccc4Cl)C3)nc3ccccc32)c1 (stereo not drawn)	p53ts 39C kill 16µM, p53ts 32C kill inconclusive
Cc1ccccc1CSc1ccc(-c2cccs2)nn1	p53ts 39C kill 11.2µM, p53ts 32C kill inconclusive
COc1ccc(Cn2nnc3c(=O)[nH]c(C4CCCN(C(=O)c5ccc(C)cc5)C4)nc32)cc1 (stereo not drawn)	none
Cc1cc(C(=O)NCc2ccccc2C)c2c(C)nn(-c3cccc(F)c3)c2n1	none
CCOC(=O)c1c(NC(=O)COc2cccc(C)c2C)sc2c1CCC(CC)C2 (stereo not drawn)	none
Cc1ncoc1C(=O)Nc1ccc2c(c1)OCCO2	p53ts 39C kill inconclusive, p53ts 32C kill inconclusive
CCCCC(=O)Nc1cccc(-c2cn3ccsc3n2)c1	p53ts 32C kill inconclusive
COc1ccccc1NC(=O)C1=C(C)Nc2nc(SCc3ccccc3Cl)nn2C1c1cccnc1 (stereo not drawn)	p53ts 39C kill 10µM
COc1ccc(C(CNC(=O)COc2ccccc2C#N)N2CCOCC2)cc1 (stereo not drawn)	none
COc1ccc(C(=O)NC2c3ccccc3-c3ccccc32)cc1	none (no result: p53ts 32C kill, Peg3 imprint)
C=Cc1ccccc1Cl	none
Cc1cc(C)cc(C(=O)Nc2ccc(-c3nc4ncccc4o3)cc2)c1	p53ts 39C kill 10µM
O=C(c1ccc(N2CCOCC2)cc1)c1cccs1	p53ts 39C kill 7.94µM, p53ts 32C kill 12.6µM
